# Results taken from article PMC7862700, “An all-to-all approach to the identification of sequence-specific readers for epigenetic DNA modifications on cytosine”.
# Assays:
# Test in all cases: DAPPL (digital affinity profiling via proximity ligation, sequencing); 10 mM Tris-HCl pH 7.5, 50 mM NaCl, 1 mM DTT, 4% glycerol, room temperature, 30 min; GST-TFs on glutathione beads, 16-mer random dsDNA library, 0.1% formaldehyde crosslink after washing; high values mean tight binding
# [1] = target: T1, FLI1 (Homo sapiens, UniProt Q01543 1-452); details: protein: recombinant; tags: N-terminal GST; dsDNA, one strand shown
# T1 sequence: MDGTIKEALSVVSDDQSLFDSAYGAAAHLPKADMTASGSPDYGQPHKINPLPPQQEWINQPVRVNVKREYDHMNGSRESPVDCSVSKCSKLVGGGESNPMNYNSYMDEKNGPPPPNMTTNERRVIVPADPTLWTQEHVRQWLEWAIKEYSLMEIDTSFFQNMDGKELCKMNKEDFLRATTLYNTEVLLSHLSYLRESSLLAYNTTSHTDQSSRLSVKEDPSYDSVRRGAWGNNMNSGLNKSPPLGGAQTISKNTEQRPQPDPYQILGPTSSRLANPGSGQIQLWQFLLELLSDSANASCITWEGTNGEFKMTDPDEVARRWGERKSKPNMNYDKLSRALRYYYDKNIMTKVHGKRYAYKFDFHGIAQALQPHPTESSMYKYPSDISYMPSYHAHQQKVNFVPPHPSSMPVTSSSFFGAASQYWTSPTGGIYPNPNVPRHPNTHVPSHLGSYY
# In short: (§1)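 A tag-only sample was pooled with DNA-barcoded human transcription factors that had been expressed in yeast as GST fusions and captured on glutathione beads. The pools were incubated for 30 min at room temperature with 200 nmole of a random double-stranded 16-mer DNA library in Tris/NaCl/DTT/glycerol buffer, then washed, crosslinked with 0.1% formaldehyde, proximity-ligated (BsaI/T4 ligase, 1 h, 37 °C), PCR-amplified and sequenced on an Illumina NextSeq500. Binding signal is each hexamer's read frequency for a factor divided by its frequency for the tag-only sample.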
# [2] = target: T2, ELK1 (Homo sapiens, UniProt P19419 1-428); details: protein: recombinant; tags: N-terminal GST; dsDNA, one strand shown
# T2 sequence: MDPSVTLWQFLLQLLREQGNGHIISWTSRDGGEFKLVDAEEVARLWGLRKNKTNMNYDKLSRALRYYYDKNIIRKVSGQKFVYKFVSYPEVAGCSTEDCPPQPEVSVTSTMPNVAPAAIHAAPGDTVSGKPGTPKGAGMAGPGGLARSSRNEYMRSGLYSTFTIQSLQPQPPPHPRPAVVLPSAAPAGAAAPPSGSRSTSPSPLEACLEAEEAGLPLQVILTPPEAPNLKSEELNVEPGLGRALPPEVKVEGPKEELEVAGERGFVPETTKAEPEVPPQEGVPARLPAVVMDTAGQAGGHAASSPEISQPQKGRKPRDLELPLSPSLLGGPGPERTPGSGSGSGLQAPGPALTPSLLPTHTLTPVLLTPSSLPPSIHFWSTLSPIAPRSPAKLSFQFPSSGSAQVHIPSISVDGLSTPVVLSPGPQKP
# In short: as §1
# [3] = target: T3, GABPA (Homo sapiens, UniProt Q06546 1-454); details: protein: recombinant; tags: N-terminal GST; dsDNA, one strand shown
# T3 sequence: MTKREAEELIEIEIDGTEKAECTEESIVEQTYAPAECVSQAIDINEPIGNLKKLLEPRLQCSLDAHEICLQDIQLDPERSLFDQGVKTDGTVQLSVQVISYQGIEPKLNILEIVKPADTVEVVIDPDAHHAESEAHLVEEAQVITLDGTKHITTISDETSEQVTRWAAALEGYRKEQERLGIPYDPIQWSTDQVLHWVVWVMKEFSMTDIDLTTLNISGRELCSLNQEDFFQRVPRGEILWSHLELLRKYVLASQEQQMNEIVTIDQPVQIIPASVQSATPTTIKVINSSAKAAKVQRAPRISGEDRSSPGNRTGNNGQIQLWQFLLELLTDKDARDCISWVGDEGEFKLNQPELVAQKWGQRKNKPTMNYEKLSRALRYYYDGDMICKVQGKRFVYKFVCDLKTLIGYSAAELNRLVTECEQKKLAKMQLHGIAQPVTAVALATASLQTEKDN
# In short: as §1
# [4] = target: T4, ERG (Homo sapiens, UniProt P11308 1-479); details: protein: recombinant; tags: N-terminal GST; dsDNA, one strand shown
# T4 sequence: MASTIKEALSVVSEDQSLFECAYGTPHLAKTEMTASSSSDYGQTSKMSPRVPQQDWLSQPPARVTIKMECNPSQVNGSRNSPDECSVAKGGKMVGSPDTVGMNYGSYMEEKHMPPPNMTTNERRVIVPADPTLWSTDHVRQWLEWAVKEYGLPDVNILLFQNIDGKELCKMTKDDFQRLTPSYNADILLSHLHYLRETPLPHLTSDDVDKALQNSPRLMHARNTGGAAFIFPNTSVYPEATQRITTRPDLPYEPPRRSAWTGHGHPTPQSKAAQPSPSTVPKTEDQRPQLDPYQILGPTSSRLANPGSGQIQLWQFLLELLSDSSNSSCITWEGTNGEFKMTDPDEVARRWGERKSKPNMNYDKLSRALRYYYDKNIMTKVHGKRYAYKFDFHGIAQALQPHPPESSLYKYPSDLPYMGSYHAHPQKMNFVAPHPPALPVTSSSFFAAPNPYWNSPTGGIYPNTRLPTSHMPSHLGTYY
# In short: as §1
# [5] = target: ELF1 (Homo sapiens, UniProt P32519 1-619); details: protein: recombinant; tags: N-terminal GST; dsDNA, one strand shown
# In short: as §1
# [6] = target: T5, EHF (Homo sapiens, UniProt Q9NZC4 1-300); details: protein: recombinant; tags: N-terminal GST; dsDNA, one strand shown
# T5 sequence: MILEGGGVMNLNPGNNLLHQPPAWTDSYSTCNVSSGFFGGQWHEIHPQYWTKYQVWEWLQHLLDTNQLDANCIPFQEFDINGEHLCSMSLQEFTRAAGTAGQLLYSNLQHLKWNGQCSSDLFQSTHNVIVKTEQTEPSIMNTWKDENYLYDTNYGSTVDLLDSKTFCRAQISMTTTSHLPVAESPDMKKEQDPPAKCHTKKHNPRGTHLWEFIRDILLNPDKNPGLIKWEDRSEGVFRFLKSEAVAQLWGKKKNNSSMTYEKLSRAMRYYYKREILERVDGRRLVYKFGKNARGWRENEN
# In short: as §1
# [7] = target: SPI1 (Homo sapiens, UniProt P17947 1-270); details: protein: recombinant; tags: N-terminal GST; dsDNA, one strand shown
# In short: as §1
# [8] = target: SPIB (Homo sapiens, UniProt Q01892 1-262); details: protein: recombinant; tags: N-terminal GST; dsDNA, one strand shown
# In short: as §1
# [9] = target: T6, ELK3 (Homo sapiens, UniProt P41970 1-407); details: protein: recombinant; tags: N-terminal GST; dsDNA, one strand shown
# T6 sequence: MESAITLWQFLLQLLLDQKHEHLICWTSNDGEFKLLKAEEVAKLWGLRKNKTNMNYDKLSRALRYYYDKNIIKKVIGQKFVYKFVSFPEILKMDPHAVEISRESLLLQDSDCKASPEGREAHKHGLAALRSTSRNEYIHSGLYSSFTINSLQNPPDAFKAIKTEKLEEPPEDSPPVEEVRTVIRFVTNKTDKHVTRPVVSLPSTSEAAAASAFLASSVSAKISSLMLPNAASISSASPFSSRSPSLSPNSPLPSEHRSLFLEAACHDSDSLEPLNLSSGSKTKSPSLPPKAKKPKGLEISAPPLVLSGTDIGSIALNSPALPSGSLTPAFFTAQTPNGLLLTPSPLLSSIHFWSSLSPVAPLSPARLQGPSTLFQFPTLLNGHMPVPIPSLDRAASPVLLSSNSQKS
# In short: as §1
# [10] = target: T7, FEV (Homo sapiens, UniProt Q99581 1-238); details: protein: recombinant; tags: N-terminal GST; dsDNA, one strand shown
# T7 sequence: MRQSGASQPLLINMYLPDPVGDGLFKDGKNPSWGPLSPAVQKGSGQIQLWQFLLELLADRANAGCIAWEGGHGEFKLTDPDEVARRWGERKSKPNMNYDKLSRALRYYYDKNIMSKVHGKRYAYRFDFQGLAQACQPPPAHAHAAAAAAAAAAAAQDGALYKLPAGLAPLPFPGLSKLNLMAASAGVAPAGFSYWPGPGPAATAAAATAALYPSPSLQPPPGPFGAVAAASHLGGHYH
# In short: as §1
# [11] = target: ETV5 (Homo sapiens, UniProt P41161 1-510); details: protein: recombinant; tags: N-terminal GST; dsDNA, one strand shown
# In short: as §1
# [12] = target: HSF1 (Homo sapiens, UniProt Q00613 1-529); details: protein: recombinant; tags: N-terminal GST; chain copies: 3; dsDNA, one strand shown
# In short: as §1
# [13] = target: T8, SPIC (Homo sapiens, UniProt Q8N5J4 1-248); details: protein: recombinant; tags: N-terminal GST; dsDNA, one strand shown
# T8 sequence: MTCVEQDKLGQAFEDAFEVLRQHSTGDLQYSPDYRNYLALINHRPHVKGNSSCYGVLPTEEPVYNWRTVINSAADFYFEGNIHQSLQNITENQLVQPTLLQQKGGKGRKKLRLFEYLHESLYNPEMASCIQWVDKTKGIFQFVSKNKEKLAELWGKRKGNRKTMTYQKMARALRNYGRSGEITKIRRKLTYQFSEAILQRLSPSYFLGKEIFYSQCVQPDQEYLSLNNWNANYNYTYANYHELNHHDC
# In short: as §1
# [14] = target: ELF4 (Homo sapiens, UniProt Q99607 1-663); details: protein: recombinant; tags: N-terminal GST; dsDNA, one strand shown
# In short: as §1
# [15] = target: T9, ELK4 (Homo sapiens, UniProt P28324-2 1-405); details: protein: recombinant; tags: N-terminal GST; dsDNA, one strand shown
# T9 sequence: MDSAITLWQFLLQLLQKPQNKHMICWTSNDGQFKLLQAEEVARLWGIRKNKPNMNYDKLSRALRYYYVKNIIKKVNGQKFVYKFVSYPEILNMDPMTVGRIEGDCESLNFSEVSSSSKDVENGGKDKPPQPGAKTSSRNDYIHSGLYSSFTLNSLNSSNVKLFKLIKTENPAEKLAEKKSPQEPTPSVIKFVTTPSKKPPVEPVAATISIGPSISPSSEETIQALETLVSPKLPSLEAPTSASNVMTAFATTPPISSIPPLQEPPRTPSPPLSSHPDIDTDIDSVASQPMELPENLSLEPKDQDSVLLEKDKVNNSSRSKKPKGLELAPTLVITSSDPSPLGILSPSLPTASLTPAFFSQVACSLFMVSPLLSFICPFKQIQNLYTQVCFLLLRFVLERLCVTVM
# In short: as §1
# [16] = target: T10, ETV2 (Homo sapiens, UniProt O00321 1-342); details: protein: recombinant; tags: N-terminal GST; dsDNA, one strand shown
# T10 sequence: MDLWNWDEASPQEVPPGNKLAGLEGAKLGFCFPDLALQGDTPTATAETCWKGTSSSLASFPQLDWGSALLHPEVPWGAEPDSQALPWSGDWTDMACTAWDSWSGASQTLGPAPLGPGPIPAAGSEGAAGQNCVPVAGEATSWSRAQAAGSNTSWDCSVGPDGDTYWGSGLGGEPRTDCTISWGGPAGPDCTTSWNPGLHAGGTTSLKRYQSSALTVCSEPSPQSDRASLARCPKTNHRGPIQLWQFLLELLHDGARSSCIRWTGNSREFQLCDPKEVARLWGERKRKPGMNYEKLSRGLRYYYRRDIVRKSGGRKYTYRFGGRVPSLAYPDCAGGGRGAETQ
# In short: as §1
# [17] = target: T11, ELF3 (Homo sapiens, UniProt P78545 1-371); details: protein: recombinant; tags: N-terminal GST; dsDNA, one strand shown
# T11 sequence: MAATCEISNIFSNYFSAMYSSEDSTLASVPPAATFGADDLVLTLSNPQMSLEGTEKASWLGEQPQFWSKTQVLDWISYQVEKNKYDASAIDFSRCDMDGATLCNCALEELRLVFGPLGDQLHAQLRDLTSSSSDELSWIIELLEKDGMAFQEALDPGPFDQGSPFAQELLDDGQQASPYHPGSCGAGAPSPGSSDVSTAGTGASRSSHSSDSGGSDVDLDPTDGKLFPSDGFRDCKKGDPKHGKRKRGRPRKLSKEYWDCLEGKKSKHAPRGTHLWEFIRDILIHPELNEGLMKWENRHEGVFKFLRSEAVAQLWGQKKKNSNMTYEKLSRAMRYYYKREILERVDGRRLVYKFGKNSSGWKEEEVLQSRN
# In short: as §1
# [18] = target: CRX (Homo sapiens, UniProt O43186 1-299); details: protein: recombinant; tags: N-terminal GST; dsDNA, one strand shown
# In short: as §1
# [19] = target: ETV1 (Homo sapiens, UniProt P50549 1-477); details: protein: recombinant; tags: N-terminal GST; dsDNA, one strand shown
# In short: as §1
# Chain of ELF4 (Q99607 whole entry): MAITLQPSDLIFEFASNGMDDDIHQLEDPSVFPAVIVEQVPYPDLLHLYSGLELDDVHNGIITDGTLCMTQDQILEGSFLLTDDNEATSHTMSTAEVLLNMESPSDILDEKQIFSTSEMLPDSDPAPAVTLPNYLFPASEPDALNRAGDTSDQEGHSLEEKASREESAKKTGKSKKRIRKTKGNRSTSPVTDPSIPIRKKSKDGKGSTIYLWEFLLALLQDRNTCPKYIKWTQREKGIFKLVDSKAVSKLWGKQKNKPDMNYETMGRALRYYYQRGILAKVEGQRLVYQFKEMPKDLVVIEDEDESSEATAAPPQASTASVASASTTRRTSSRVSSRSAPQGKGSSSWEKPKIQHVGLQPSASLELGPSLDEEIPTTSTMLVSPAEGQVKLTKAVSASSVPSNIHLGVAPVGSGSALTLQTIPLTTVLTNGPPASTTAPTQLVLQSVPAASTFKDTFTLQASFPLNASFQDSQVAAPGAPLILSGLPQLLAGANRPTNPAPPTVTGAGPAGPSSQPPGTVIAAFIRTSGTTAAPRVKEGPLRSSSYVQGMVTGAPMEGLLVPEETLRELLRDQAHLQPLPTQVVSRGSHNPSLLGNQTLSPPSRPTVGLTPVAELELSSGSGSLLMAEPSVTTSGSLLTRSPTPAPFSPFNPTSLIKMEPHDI
# Chain of HSF1 (Q00613 whole entry): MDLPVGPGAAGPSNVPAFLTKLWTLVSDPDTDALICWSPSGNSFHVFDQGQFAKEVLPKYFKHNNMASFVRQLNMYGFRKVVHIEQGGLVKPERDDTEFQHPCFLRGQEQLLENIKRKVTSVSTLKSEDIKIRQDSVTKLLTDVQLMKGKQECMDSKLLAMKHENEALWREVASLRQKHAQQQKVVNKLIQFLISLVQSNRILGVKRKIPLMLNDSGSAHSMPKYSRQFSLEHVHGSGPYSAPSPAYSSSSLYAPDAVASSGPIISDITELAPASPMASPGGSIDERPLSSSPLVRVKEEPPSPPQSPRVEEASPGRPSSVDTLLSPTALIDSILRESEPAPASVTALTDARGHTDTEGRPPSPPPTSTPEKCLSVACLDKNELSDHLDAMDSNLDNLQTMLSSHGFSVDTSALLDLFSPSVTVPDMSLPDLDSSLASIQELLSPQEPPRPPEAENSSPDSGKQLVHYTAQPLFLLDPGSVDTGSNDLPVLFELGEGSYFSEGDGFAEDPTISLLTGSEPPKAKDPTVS
# Chain of ETV5 (P41161 whole entry): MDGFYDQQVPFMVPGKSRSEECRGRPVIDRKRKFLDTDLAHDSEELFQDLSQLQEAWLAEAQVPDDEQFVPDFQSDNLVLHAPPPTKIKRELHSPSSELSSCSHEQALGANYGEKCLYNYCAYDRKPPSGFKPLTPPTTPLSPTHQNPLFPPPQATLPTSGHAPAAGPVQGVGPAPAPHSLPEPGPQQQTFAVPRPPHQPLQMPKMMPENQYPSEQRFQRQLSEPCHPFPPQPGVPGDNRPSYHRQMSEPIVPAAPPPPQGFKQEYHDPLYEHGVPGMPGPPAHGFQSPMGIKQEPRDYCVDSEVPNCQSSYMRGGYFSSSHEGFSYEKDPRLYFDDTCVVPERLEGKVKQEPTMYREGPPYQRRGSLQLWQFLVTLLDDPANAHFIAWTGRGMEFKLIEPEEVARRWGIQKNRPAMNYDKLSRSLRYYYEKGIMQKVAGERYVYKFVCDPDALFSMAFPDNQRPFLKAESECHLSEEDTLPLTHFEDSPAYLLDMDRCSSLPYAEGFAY
# Chain of ELF1 (P32519 whole entry): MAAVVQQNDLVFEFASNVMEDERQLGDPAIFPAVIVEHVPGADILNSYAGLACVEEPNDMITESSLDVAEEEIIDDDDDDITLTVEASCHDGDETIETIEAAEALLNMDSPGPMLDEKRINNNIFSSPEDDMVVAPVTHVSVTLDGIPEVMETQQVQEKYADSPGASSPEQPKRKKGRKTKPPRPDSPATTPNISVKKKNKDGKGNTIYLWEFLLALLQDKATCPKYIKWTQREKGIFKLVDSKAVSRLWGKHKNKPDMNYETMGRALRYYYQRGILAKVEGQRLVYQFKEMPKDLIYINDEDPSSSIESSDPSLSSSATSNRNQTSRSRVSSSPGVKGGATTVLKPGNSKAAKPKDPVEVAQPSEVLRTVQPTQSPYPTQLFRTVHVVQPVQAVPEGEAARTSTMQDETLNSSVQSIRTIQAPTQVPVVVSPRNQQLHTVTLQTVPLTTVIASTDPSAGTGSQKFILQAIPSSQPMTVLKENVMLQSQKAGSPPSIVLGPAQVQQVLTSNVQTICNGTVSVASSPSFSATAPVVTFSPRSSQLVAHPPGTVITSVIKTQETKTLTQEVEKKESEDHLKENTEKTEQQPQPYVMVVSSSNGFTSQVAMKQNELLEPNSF
# Chain of SPIB (Q01892 whole entry): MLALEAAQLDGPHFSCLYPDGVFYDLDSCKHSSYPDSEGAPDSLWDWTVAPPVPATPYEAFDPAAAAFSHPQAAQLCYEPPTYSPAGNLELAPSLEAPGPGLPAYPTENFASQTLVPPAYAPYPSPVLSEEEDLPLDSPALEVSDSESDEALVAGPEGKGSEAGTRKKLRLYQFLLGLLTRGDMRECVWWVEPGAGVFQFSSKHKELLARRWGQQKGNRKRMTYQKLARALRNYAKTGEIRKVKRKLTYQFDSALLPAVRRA
# Chain of ETV1 (P50549 whole entry): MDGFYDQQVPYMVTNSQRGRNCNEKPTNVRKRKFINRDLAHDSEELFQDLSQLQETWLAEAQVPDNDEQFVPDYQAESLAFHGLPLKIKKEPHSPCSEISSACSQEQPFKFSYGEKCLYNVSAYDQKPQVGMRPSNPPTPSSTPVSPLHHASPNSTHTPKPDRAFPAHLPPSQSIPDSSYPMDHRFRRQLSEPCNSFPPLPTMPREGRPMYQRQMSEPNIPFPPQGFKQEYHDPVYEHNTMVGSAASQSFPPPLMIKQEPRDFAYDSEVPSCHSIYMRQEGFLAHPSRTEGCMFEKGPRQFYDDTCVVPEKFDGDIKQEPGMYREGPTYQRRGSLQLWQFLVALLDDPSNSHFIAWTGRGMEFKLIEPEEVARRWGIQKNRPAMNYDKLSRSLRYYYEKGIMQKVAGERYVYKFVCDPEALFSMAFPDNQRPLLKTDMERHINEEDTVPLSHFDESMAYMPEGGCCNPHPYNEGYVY
# Chain of CRX (O43186 whole entry): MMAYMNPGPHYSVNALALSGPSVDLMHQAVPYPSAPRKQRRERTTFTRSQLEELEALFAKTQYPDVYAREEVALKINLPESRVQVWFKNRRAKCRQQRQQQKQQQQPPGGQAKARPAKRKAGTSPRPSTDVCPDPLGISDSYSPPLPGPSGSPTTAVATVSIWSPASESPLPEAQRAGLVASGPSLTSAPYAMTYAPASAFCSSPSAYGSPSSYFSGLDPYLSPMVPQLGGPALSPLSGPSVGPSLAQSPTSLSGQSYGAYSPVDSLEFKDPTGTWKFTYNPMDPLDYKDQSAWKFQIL
sequence,measurement,setting,value
ACGAAT,binding signal,[1],"1.12 fold enrichment (6-mer frequency, TF over GST control)"
same,binding signal,[2],"1.1 fold enrichment (6-mer frequency, TF over GST control)"
same,binding signal,[3],"1.22 fold enrichment (6-mer frequency, TF over GST control)"
same,binding signal,[4],"1.07 fold enrichment (6-mer frequency, TF over GST control)"
same,binding signal,[5],"1.15 fold enrichment (6-mer frequency, TF over GST control)"
same,binding signal,[6],"1.13 fold enrichment (6-mer frequency, TF over GST control)"
same,binding signal,[7],"1.13 fold enrichment (6-mer frequency, TF over GST control)"
same,binding signal,[8],"1.15 fold enrichment (6-mer frequency, TF over GST control)"
same,binding signal,[9],"1.13 fold enrichment (6-mer frequency, TF over GST control)"
same,binding signal,[10],"1.17 fold enrichment (6-mer frequency, TF over GST control)"
same,binding signal,[11],"1.14 fold enrichment (6-mer frequency, TF over GST control)"
same,binding signal,[12],"1.39 fold enrichment (6-mer frequency, TF over GST control)"
same,binding signal,[13],"1.16 fold enrichment (6-mer frequency, TF over GST control)"
same,binding signal,[14],"1.11 fold enrichment (6-mer frequency, TF over GST control)"
same,binding signal,[15],"1.2 fold enrichment (6-mer frequency, TF over GST control)"
same,binding signal,[16],"1.15 fold enrichment (6-mer frequency, TF over GST control)"
same,binding signal,[17],"1.12 fold enrichment (6-mer frequency, TF over GST control)"
same,binding signal,[18],"1.21 fold enrichment (6-mer frequency, TF over GST control)"
same,binding signal,[19],"1.14 fold enrichment (6-mer frequency, TF over GST control)"
